Laboratory results as given in ChEMBL document CHEMBL3433997, “St. Jude Leishmania screening dataset” (2016).

Molecular target: Solute carrier family 2, facilitated glucose transporter member 1 (Homo sapiens) (UniProt P11166)
Test: ST_JUDE_LEISH: Cytotoxicity at 2uM final concentration against transgenic Leishmania Mexicana promastigotes LmGLUT1 that are glucose transport deficient and complemented with the human glucose transporter GLUT1. Activity is measured by DNA content using SYBR green in vitro
Assay type: functional

Solute carrier family 2, facilitated glucose transporter member 1 (Homo sapiens), sequence (P11166 whole entry): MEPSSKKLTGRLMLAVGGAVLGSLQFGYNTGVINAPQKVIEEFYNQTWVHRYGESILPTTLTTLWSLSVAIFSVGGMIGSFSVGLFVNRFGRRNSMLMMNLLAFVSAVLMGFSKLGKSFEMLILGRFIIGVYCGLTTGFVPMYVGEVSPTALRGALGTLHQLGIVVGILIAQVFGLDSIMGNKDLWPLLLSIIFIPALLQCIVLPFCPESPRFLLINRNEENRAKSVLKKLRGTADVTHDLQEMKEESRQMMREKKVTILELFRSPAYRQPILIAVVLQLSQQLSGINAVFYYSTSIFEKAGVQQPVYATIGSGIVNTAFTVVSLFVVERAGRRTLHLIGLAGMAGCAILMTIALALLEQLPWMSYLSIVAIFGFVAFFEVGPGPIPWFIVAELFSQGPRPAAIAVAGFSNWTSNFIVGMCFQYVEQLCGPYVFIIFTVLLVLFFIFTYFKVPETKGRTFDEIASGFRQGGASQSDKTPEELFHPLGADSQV

Structure (SMILES)	inhibition [%]
O=C(Nc1ccc(Cn2ncc(N3CCCNCC3)c(Cl)c2=O)cc1)Nc1ccc(F)cc1[N+](=O)[O-]	10.2
Cc1nc(-c2cccc(C(=O)NC3CCC(CCN4CCc5ccc(-c6cccnc6)cc5CC4)CC3)c2)no1 (stereo not given)	11.5
c1cncc(CCNCc2ccc(-c3ccc(-c4nc5ccccc5[nH]4)s3)cc2)c1	8.43
Cc1cccc2nc(-c3cccc(-c4cccc(NC(=O)c5cccnc5Cl)c4)c3)[nH]c12	1.25
CC1CN(Cc2csc(Nc3ccccc3)n2)CC(C)O1 (stereo not given)	-0.51
CCOc1cc(C(=O)NCC2CCN(CC3CCCCC3)CC2)ccc1-c1nc2cc(Cl)ccc2[nH]1	0.56
Cc1cc(N2CCCC2)nc(Nc2ccc(NC(=O)c3ccccc3C)cc2)n1	-1.05
CS(=O)(=O)c1ccccc1CNC(=O)c1ccc(-c2ccc(-c3nc4cc(C(F)(F)F)ccc4[nH]3)s2)cc1	7.56
O=C(Nc1ccccc1)Nc1cccc(-c2nn3c(OCC4CCCCN4)cccc3c2-c2ccncc2)c1 (stereo not given)	5.24
COc1ccc(CNCC2CCC(CNCCc3ccccc3)CC2)cc1Cl (stereo not given)	1.1
Oc1cc2c(cc1CN1CCN(Cc3ccccc3F)CC1)CCC2	1.19
CCCCCN1CCCC(NS(=O)(=O)c2cccc(C(=O)Nc3cccc(C(F)(F)F)c3)c2)C1 (stereo not given)	-0.69
O=C(/C=C/c1ccc(Cl)c(Cl)c1)NCCCCCN1CCC(NC(=O)Nc2cccc(Cl)c2Cl)CC1	-2.33
CCc1cc(-c2n[nH]c(C(F)(F)F)c2-c2ccccc2)c(O)cc1OC	2.03
O=C(CCNc1ccnc(NCCc2ccccc2)n1)Nc1ccccc1	-0.28
Cc1ccc(CCC(C)NCC(O)c2cccc(Cl)c2)cc1 (stereo not given)	12.8
CN1CCC(N2CCN(Cc3cccc(-c4ccc(-c5nc6cc(C(F)(F)F)ccc6[nH]5)cc4)c3)CC2)CC1	2.62
Cc1ccc(NC(=O)c2ccc3ncccc3c2)cc1OC1CCN(Cc2ccco2)C1 (stereo not given)	0.45
Cc1cc(N[C@@H](CC(C)C)C(=O)NCc2cccs2)nc(Nc2ccccc2)n1	5.66
O=C(Nc1ccc2c(c1)OCO2)NC1CCN(c2ccnc(NCc3ccc(F)cc3)n2)CC1	2.05

Structure (SMILES)	inhibition [%]
CN(C)c1nc2cc(-n3cnc4cc(-c5ccc(Cl)cc5)sc4c3=O)ccc2n1CCCN1CCCC1	12
Cc1cc(C)c(C(=O)Nc2n[nH]c3nnc(-c4cccc(F)c4F)cc23)c(C)c1	0.09
Cc1nc(C)c(-c2ccc(Oc3ccc([S+](C)[O-])cc3)cc2)c(O)c1Br (stereo not given)	3.66
O=C(Nc1cccc(-c2nn3ccccc3c2-c2ccnc(Nc3ccc(NCCCN4CCOCC4)c(F)c3)n2)c1)c1c(F)cccc1F	46.9
O=C(NCc1cccc2ccccc12)C(c1cc2ccccc2o1)N1CCN(C(c2ccccc2)c2ccccc2)CC1 (stereo not given)	3.87
O=C(CCc1c[nH]cn1)Nc1cccc(-c2ccc(-c3nc4cc(F)ccc4[nH]3)s2)c1	10.2
Cn1cncc1C(=O)Nc1ccc(-c2ccc(-c3nc4cc(C(F)(F)F)ccc4[nH]3)cc2)cc1	20.8
CC(=O)Nc1ccc(C(=O)Nc2cccc(-c3ccc(-c4nc5cc(F)ccc5[nH]4)s3)c2)cn1	0.96
Cc1cccc(-n2nc(C)c3c2NC(=O)CC3C(=O)c2ccc(Cl)s2)c1 (stereo not given)	1.99
O=C(NCCCCCN1CCCN(C(=O)Nc2ccc(Cl)c(C(F)(F)F)c2)CC1)C1CC1c1ccc(Cl)c(Cl)c1 (stereo not given)	2.42
NCCNc1ccc([N+](=O)[O-])cc1C(=O)Nc1cccc(Cl)c1	2.71
Cc1ccoc1C(=O)Nc1cccc(-c2cccc(-c3nc4cc(C(F)(F)F)ccc4[nH]3)c2)c1	3.75
CCN(CCCN1CCCCC1)c1cc(C)nc(Nc2ccc(Oc3ccccc3)cc2)n1	5.66
Cc1ccc(NC(=O)c2ccc(N3CCN(c4ccncc4)CC3)cc2)cc1F	68
Cc1nc(-c2nc(N3CCOCC3)ncc2-c2ccsc2)sc1C	-1.47
COc1ccc(C(=O)N2CCC(CN3CCOC(c4ccccc4)(c4ccccc4)C3)CC2)cc1	0.77
Nc1nc(N)c2cc(CNc3ccc(Cl)c(Cl)c3)ccc2n1	8.27
CCCCNC[C@@H](O)[C@H](Cc1ccccc1)NC(=O)c1cc(NCC)cc(N2CCCCS2(=O)=O)c1	4.19
COc1ccc(-c2cccc(NC(=O)c3cccc(C#N)c3)c2)cc1CNC(C)C	9.6
Cn1nc(-c2ccc(NC(=O)Nc3cc(C(F)(F)F)ccc3F)cc2)c2cnc(NCCc3c[nH]cn3)nc21	3.35

Molecular target: Hexose transporter 1 (Plasmodium falciparum) (UniProt O97467)
Test: ST_JUDE_LEISH: Cytotoxicity at 2uM final concentration against transgenic Leishmania Mexicana promastigotes LmPfHT that are glucose transport deficient and complemented with the Plasmodium falciparum hexose transporter. Activity is measured by DNA content using SYBR green in vitro
Assay type: functional

Structure (SMILES)	inhibition [%]
O=C(Nc1ccc(Cn2ncc(N3CCCNCC3)c(Cl)c2=O)cc1)Nc1ccc(F)cc1[N+](=O)[O-]	11.4
Cc1nc(-c2cccc(C(=O)NC3CCC(CCN4CCc5ccc(-c6cccnc6)cc5CC4)CC3)c2)no1 (stereo not given)	2.55
c1cncc(CCNCc2ccc(-c3ccc(-c4nc5ccccc5[nH]4)s3)cc2)c1	6.34
Cc1cccc2nc(-c3cccc(-c4cccc(NC(=O)c5cccnc5Cl)c4)c3)[nH]c12	2.51
CC1CN(Cc2csc(Nc3ccccc3)n2)CC(C)O1 (stereo not given)	0.99
CCOc1cc(C(=O)NCC2CCN(CC3CCCCC3)CC2)ccc1-c1nc2cc(Cl)ccc2[nH]1	1.54
Cc1cc(N2CCCC2)nc(Nc2ccc(NC(=O)c3ccccc3C)cc2)n1	6.45
CS(=O)(=O)c1ccccc1CNC(=O)c1ccc(-c2ccc(-c3nc4cc(C(F)(F)F)ccc4[nH]3)s2)cc1	2.99
O=C(Nc1ccccc1)Nc1cccc(-c2nn3c(OCC4CCCCN4)cccc3c2-c2ccncc2)c1 (stereo not given)	1.67
COc1ccc(CNCC2CCC(CNCCc3ccccc3)CC2)cc1Cl (stereo not given)	2.42
Oc1cc2c(cc1CN1CCN(Cc3ccccc3F)CC1)CCC2	-1.37
CCCCCN1CCCC(NS(=O)(=O)c2cccc(C(=O)Nc3cccc(C(F)(F)F)c3)c2)C1 (stereo not given)	-0.64
O=C(/C=C/c1ccc(Cl)c(Cl)c1)NCCCCCN1CCC(NC(=O)Nc2cccc(Cl)c2Cl)CC1	-0.39
CCc1cc(-c2n[nH]c(C(F)(F)F)c2-c2ccccc2)c(O)cc1OC	1.54
O=C(CCNc1ccnc(NCCc2ccccc2)n1)Nc1ccccc1	3.7
Cc1ccc(CCC(C)NCC(O)c2cccc(Cl)c2)cc1 (stereo not given)	13.1
CN1CCC(N2CCN(Cc3cccc(-c4ccc(-c5nc6cc(C(F)(F)F)ccc6[nH]5)cc4)c3)CC2)CC1	3.31
Cc1ccc(NC(=O)c2ccc3ncccc3c2)cc1OC1CCN(Cc2ccco2)C1 (stereo not given)	1.05
Cc1cc(N[C@@H](CC(C)C)C(=O)NCc2cccs2)nc(Nc2ccccc2)n1	3.95
O=C(Nc1ccc2c(c1)OCO2)NC1CCN(c2ccnc(NCc3ccc(F)cc3)n2)CC1	2.3

Structure (SMILES)	inhibition [%]
CN(C)c1nc2cc(-n3cnc4cc(-c5ccc(Cl)cc5)sc4c3=O)ccc2n1CCCN1CCCC1	13.9
Cc1cc(C)c(C(=O)Nc2n[nH]c3nnc(-c4cccc(F)c4F)cc23)c(C)c1	-0.09
Cc1nc(C)c(-c2ccc(Oc3ccc([S+](C)[O-])cc3)cc2)c(O)c1Br (stereo not given)	3.7
O=C(Nc1cccc(-c2nn3ccccc3c2-c2ccnc(Nc3ccc(NCCCN4CCOCC4)c(F)c3)n2)c1)c1c(F)cccc1F	30.5
O=C(NCc1cccc2ccccc12)C(c1cc2ccccc2o1)N1CCN(C(c2ccccc2)c2ccccc2)CC1 (stereo not given)	1.42
O=C(CCc1c[nH]cn1)Nc1cccc(-c2ccc(-c3nc4cc(F)ccc4[nH]3)s2)c1	7.95
Cn1cncc1C(=O)Nc1ccc(-c2ccc(-c3nc4cc(C(F)(F)F)ccc4[nH]3)cc2)cc1	15
CC(=O)Nc1ccc(C(=O)Nc2cccc(-c3ccc(-c4nc5cc(F)ccc5[nH]4)s3)c2)cn1	1.55
Cc1cccc(-n2nc(C)c3c2NC(=O)CC3C(=O)c2ccc(Cl)s2)c1 (stereo not given)	4.4
O=C(NCCCCCN1CCCN(C(=O)Nc2ccc(Cl)c(C(F)(F)F)c2)CC1)C1CC1c1ccc(Cl)c(Cl)c1 (stereo not given)	0.79
NCCNc1ccc([N+](=O)[O-])cc1C(=O)Nc1cccc(Cl)c1	4.41
Cc1ccoc1C(=O)Nc1cccc(-c2cccc(-c3nc4cc(C(F)(F)F)ccc4[nH]3)c2)c1	1.86
CCN(CCCN1CCCCC1)c1cc(C)nc(Nc2ccc(Oc3ccccc3)cc2)n1	5.07
Cc1ccc(NC(=O)c2ccc(N3CCN(c4ccncc4)CC3)cc2)cc1F	74.7
Cc1nc(-c2nc(N3CCOCC3)ncc2-c2ccsc2)sc1C	-0.4
COc1ccc(C(=O)N2CCC(CN3CCOC(c4ccccc4)(c4ccccc4)C3)CC2)cc1	2.13
Nc1nc(N)c2cc(CNc3ccc(Cl)c(Cl)c3)ccc2n1	6.41
CCCCNC[C@@H](O)[C@H](Cc1ccccc1)NC(=O)c1cc(NCC)cc(N2CCCCS2(=O)=O)c1	2.9
COc1ccc(-c2cccc(NC(=O)c3cccc(C#N)c3)c2)cc1CNC(C)C	8.42
Cn1nc(-c2ccc(NC(=O)Nc3cc(C(F)(F)F)ccc3F)cc2)c2cnc(NCCc3c[nH]cn3)nc21	3.29
